Experimental data reported in PubChem BioAssay.
Calls of active or inactive are those of the source. Unless noted, the rule behind the calls is not given here.

Legend:
[1] = compounds binding Alexa647 anti-His antibody – biochemical, small-molecule microarray, 635 nm fluorescence, artefact control for SMM control protein annotation, primary screen (AID 1128); settings: higher = more signal;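 note: score merges feature fluorescence with signal-to-noise for each printed compound spot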
[2] = tested on: Human papillomavirus type 1a E7 protein (residues 1-88); test: HPV1a E7 small-molecule binders, primary screen, biochemical, small-molecule microarray, residues 1-88, 635 nm (AID 1129); settings: small-molecule microarray binding, fluorescence 635 nm; higher = more signal
[3] = target: Focal adhesion kinase 1 (Homo sapiens) (UniProt Q05397); test: PTK2 protein binding on printed compound slides – biochemical, small-molecule microarray, 635/667 nm fluorescence, BSA, DTT, primary screen (AID 1130); settings: 635 nm fluorescence, higher = more signal;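 note: composite of spot emission at 667 nm and signal to noise over triplicate slides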
[4] = tested on: Fibrinogen (Alexa647-labelled); test: Alexa647-fibrinogen binding to printed small molecules – biochemical, small-molecule microarray, 635/667 nm fluorescence, artefact control for SMM control-protein annotation, profiling panel (AID 1131); settings: fibrinogen-A647 binding fluorescence, higher = more signal;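 note: z-score merges 667 nm fluorescence with per-spot signal-to-noise over triplicate slides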
[5] = target: Follistatin (Homo sapiens) (UniProt P19883); test: FST protein binding to printed compounds – biochemical, small-molecule microarray, 635/667 nm fluorescence, primary screen (AID 1132); settings: 635 nm fluorescence, higher = more signal
[6] = target: Fibroblast growth factor 2 (Homo sapiens) (UniProt P09038); test: basic fibroblast growth factor binding to printed compounds – biochemical, small-molecule microarray, 635/667 nm fluorescence, primary screen (AID 1133); settings: FGF2, fluorescence 635/667, higher = more signal
[7] = JC-1 mitochondrial potential readout, lung cancer cells – cell-based, A549, JC-1 fluorescence, basal, 24 h, 100 nL, profiling panel (AID 1138); settings: higher = more signal;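 note: A549 lung adenocarcinoma cells under basal conditions with no added stimulus; test concentration not given here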
Lefty1 = Lefty1 protein binding to printed compounds – biochemical, small-molecule microarray, 635/667 nm fluorescence, primary screen (AID 1139); settings: fluorescence 635/667, higher = more signal
[8] = tested on: wheat germ agglutinin (Triticum aestivum), Alexa647-labelled; test: Alexa647-WGA lectin binding to printed small molecules – biochemical, small-molecule microarray, 635/667 nm fluorescence, artefact control for SMM control-protein annotation, profiling panel (AID 1140); settings: WGA-A647 binding, 635 nm fluorescence, higher = more signal;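 note: score merges 667 nm feature emission with signal to noise over triplicate slides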
[9] = target: Luciferin 4-monooxygenase (Photinus pyralis) (UniProt P08659); test: inhibition of purified Photinus pyralis luciferase – biochemical, luminescence, purified enzyme, 2006 set, primary screen (AID 1141); settings: purified firefly luciferase, SteadyGlo luminescence, 30 min; higher = more signal, called active from +8 up or from −8 down;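 note: cell-free assay with purified firefly luciferase at 100 ng per well in PBS; test concentration not given here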
[10] = tested on: Wnt5a (protein binding on small-molecule microarray); test: small molecules binding Wnt5a protein – biophysical, small-molecule microarray, 635/667 nm fluorescence, primary screen (AID 1142); settings: 635 nm fluorescence, higher = more signal;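 note: fluorescence read at 667 nm with signal to noise per printed feature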
[11] = ATP-based viability of Huh7 replicon cells – cell-based, CellTiter-Glo luminescence, basal, 48 h, cytotoxicity control for HCV replication inhibitor project, primary screen (AID 1143); settings: higher = more signal, called active from +8 up or from −8 down;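 note: Huh7 hepatoma cells carrying a hepatitis C replication reporter with no stimulus; test concentration not given here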
[12] = Pseudomonas biofilm growth suppression – PAO1 strain, BacTiter-Glo luminescence, LB-PBS, primary screen (AID 1144); settings: P. aeruginosa PAO1 biofilm, 12 h, higher = more signal
[13] = basal CRE-LacZ reporter activity in PC12 – cell-based, unstimulated, primary screen (AID 1145); settings: no forskolin, luminescence, 4.5 h, higher = more signal, called active from +8 up or from −8 down
[14] = forskolin-driven CRE-LacZ activity in PC12 – cell-based, CRE-LacZ reporter, forskolin-stimulated, primary screen (AID 1146); settings: luminescence, 4.5 h, higher = more signal, called active from +8 up or from −8 down;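 note: PC12 cells with 6xCRE LacZ reporter stimulated by forskolin 10 µM; beta-galactosidase reporter signal reflecting CREB driven transcription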
[15] = target: Streptavidin (Streptomyces avidinii) (UniProt P22629); test: compounds binding control protein streptavidin – biophysical, small-molecule microarray, 635/667 nm fluorescence, artefact control for SMM compound annotation, primary screen (AID 1147); settings: higher = more signal;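 note: signal reflects streptavidin binding to arrayed compounds as a control protein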
[16] = probe aInhba binding on compound microarray – biochemical, small-molecule microarray, 635/667 nm fluorescence, primary screen (AID 1148); settings: higher = more signal;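 note: score merges 667nm spot fluorescence with signal-to-noise for antibody binding to printed compounds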
Torsin-1A (Homo sapiens) [17] = target: Torsin-1A (Homo sapiens) (UniProt O14656); test: TOR1A wild-type binding on microarray – cell lysate, small-molecule microarray, lysate, 635/667 nm, primary screen (AID 1149); settings: COS7 hTOR1A-WT lysate, 635 nm fluorescence, higher = more signal
Torsin-1A (Homo sapiens) [18] = target: Torsin-1A (Homo sapiens) (UniProt O14656); test: torsin A mutant lysate binding on microarrays – cell lysate, small-molecule microarray, COS7 lysate, 635/667 nm fluorescence, primary screen (AID 1150); settings: COS7 hTOR1A mutant lysate, 635 nm fluorescence, higher = more signal;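 note: score pools 667 nm emission and signal to noise measuring lysate protein binding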
[19] = tested on: Sonic hedgehog protein (Shh); test: Sonic hedgehog microarray binding compounds – biochemical, small-molecule microarray, 635/667 nm fluorescence, primary screen (AID 1151); settings: 635 nm fluorescence, higher = more signal;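 note: Shh protein binding to compounds spotted on small-molecule microarray slides; score combines spot fluorescence intensity with signal-to-noise across triplicate slides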

Chain of Streptavidin (Streptomyces avidinii) (P22629 whole entry, looked up): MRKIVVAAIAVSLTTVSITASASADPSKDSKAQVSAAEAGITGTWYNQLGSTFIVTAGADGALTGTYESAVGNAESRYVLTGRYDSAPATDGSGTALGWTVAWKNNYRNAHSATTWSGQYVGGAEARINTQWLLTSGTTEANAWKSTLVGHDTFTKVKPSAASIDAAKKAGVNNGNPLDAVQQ
Chain of Focal adhesion kinase 1 (Homo sapiens) (Q05397 whole entry, looked up): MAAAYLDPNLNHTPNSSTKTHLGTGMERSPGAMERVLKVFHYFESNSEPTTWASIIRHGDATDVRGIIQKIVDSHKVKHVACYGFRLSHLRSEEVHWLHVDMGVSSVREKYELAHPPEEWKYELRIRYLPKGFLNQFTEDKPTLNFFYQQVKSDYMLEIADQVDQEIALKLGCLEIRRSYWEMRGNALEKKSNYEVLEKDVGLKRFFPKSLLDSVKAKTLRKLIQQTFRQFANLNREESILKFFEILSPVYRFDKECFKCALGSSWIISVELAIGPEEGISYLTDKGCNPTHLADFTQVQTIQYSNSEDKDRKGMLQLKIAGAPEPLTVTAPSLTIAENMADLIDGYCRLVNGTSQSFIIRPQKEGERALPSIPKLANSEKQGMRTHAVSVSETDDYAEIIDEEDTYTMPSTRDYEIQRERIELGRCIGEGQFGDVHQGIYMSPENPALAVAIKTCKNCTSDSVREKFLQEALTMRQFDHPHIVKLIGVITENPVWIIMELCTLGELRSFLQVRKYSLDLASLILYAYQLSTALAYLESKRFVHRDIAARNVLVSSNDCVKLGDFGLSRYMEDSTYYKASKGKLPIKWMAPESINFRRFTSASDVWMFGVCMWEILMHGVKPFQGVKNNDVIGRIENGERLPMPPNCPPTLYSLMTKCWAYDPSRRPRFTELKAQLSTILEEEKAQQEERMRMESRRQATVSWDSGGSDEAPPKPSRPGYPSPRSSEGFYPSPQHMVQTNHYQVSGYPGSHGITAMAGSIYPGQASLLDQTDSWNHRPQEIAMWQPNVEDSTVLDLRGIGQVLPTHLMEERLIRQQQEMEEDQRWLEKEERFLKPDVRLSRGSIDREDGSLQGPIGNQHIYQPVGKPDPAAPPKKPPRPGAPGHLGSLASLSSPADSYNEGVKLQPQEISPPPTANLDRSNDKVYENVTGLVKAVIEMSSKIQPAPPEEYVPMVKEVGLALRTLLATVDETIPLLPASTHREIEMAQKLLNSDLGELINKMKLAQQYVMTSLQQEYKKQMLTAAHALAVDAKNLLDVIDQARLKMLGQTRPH
Chain of Follistatin (Homo sapiens) (P19883 whole entry, looked up): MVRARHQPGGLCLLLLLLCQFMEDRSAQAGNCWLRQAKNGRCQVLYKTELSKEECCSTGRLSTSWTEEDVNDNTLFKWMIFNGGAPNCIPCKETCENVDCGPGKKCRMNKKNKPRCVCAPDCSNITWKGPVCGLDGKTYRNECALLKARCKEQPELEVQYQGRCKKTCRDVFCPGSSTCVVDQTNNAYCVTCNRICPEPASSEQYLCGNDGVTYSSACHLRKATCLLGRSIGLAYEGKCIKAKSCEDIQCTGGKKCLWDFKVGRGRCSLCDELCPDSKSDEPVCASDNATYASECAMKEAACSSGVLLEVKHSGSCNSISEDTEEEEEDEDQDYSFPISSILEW
Chain of Luciferin 4-monooxygenase (Photinus pyralis) (P08659 whole entry, looked up): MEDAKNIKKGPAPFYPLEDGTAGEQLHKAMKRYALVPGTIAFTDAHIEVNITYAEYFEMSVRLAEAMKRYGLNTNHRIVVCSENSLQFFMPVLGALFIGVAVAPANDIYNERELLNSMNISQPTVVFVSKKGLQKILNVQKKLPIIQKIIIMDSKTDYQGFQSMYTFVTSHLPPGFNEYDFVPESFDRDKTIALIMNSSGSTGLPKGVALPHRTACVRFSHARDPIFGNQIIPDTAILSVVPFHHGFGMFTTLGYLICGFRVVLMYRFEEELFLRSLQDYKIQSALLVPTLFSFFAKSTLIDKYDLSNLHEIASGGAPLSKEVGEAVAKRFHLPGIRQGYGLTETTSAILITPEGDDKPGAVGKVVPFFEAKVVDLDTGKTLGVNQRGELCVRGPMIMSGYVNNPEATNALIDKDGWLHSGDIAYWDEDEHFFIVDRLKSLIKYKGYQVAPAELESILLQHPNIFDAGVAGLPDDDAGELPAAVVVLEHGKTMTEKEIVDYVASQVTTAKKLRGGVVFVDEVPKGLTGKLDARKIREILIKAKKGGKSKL
Chain of Torsin-1A (Homo sapiens) (O14656 whole entry, looked up): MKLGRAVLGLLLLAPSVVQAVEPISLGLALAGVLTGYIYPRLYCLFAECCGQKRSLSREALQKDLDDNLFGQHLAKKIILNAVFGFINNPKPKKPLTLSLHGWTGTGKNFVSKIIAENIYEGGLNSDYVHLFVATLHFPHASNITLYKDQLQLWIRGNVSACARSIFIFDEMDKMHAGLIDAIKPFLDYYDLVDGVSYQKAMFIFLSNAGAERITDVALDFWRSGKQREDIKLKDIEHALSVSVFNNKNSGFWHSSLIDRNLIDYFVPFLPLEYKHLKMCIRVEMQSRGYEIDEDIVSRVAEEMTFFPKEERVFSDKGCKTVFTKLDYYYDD
Chain of Fibroblast growth factor 2 (Homo sapiens) (P09038 whole entry, looked up): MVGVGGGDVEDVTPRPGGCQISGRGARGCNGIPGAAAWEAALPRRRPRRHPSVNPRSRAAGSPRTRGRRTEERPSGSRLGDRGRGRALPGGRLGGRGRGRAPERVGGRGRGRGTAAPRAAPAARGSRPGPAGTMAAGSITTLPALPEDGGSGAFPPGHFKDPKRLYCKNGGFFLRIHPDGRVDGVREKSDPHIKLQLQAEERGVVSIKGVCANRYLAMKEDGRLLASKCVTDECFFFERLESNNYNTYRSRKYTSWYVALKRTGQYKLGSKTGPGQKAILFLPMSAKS

| Compound | composite z-score [1] | composite z-score [2] | composite z-score [3] | composite z-score [4] | composite z-score [5] | composite z-score [6] | z-score [7] | composite z-score (Lefty1) | composite z-score [8] | z-score [9] | composite z-score [10] | z-score [11] | z-score [12] | z-score [13] | z-score [14] | composite z-score [15] | composite z-score [16] | composite z-score (Torsin-1A (Homo sapiens) [17]) | composite z-score (Torsin-1A (Homo sapiens) [18]) | composite z-score [19] |
| --- | --- | --- | --- | --- | --- | --- | --- | --- | --- | --- | --- | --- | --- | --- | --- | --- | --- | --- | --- | --- |
| O=C1C2C=CC(C(O)c3cccc4ccccc34)N(Nc3ccccc3)C2C(=O)N1c1ccccc1 (stereo not given) | 2.24 | 1.17 | 1.99 | 0.971 | 1.23 | 0.729 | -0.39 | 0.576 | 0.753 | -1.05 (inactive) | 0.336 | -1.3 (inactive) | -1.46 (inactive) | 0.429 (inactive) | -0.637 (inactive) | 0.595 | 0.0705 | 0.327 | 0.463 | 0.296 |
| COCCCNC(=O)[C@@H]1c2ccccc2C(=O)N(Cc2cc(F)cc(C(F)(F)F)c2)[C@H]1c1ccc(CO)cc1 | -0.669 | -1.06 | -0.751 | -1.81 | -0.252 | -0.94 | 0.261 | -0.584 | 0.373 | -0.646 (inactive) | -0.575 | -0.016 (inactive) | -0.043 (inactive) | 0.944 (inactive) | -0.224 (inactive) | -0.716 | -0.264 | -2.22 | -0.0932 | -0.508 |
| CC(C)CCC[C@@H](C)[C@H]1CC[C@@]2(C)C3=C(CC[C@]12C)[C@@]1(C)CC[C@H](OC(=O)C(C)(C)C)C(C)(C)C1CC3 (stereo not given in full) | 0.43 | 0.586 | 0.0226 | 0.551 | 0.828 | 0.232 | 0.4 | 0.543 | 0.0969 | 0.159 (inactive) | 0.228 | -2.46 (inactive) | -0.738 (inactive) | 0.12 (inactive) | -1.2 (inactive) | 0.122 | -0.186 | 0.89 | 0.31 | 0.836 |
| C=CCC(OC(C)=O)[C@@H]1[C@@H](N(Cc2cc3ccccc3o2)C(=O)Cc2ccc(OC)cc2)c2cc(OCCCO)ccc2N1C(=O)c1ccc(-c2ccccc2)cc1 (stereo not given in full) | -0.316 | -0.313 | 0.107 | -0.203 | 0.352 | 0.133 | 0.94 | -0.492 | -0.272 | -0.52 (inactive) | 0.0628 | -0.279 (inactive) | -0.866 (inactive) | 2.47 (inactive) | -0.362 (inactive) | 0.215 | 0.105 | 0.176 | 0.262 | 0.0275 |
| C[N+](C)(C)CCCCCCNC(=O)[C@@H]1C[C@@H]2C(=O)NCC(=O)N2[C@@H]1c1ccc(O)cc1 | 0.946 | 1.05 | -0.0272 | 0.49 | 1.41 | 1.31 | -0.779 | 1.53 | 0.01 | 0.584 (inactive) | 0.0508 | -0.0464 (inactive) | -0.404 (inactive) | -0.532 (inactive) | -0.828 (inactive) | 1.44 | -0.0933 | 0.319 | 0.523 | 2.16 |
| C[N+](C)(C)CCCCCCNC(=O)[C@H]1C[C@H]2C(=O)N3CCC[C@H]3C(=O)N2[C@H]1c1cccc(OCCO)c1 | 1.38 | 0.874 | 0.141 | 0.242 | 1.3 | 1.35 | -1.05 | 1.64 | -0.0285 | 0.126 (inactive) | 0.544 | -0.0803 (inactive) | 0.236 (inactive) | -0.532 (inactive) | -0.583 (inactive) | -0.278 | -0.0112 | 1.98 | 1.71 | 2.15 |
| O=C(O)[C@]1(CCS(=O)(=O)c2ccccc2)N=C(c2ccc(OCCCO)cc2)O[C@@H]1c1ccccc1 | 0.367 | 0.228 | 0.221 | 0.447 | -0.029 | -0.0377 | 0.0511 | -0.655 | 1.36 | -1.87 (inactive) | 0.235 | 0.495 (inactive) | 0.869 (inactive) | 0.19 (inactive) | -0.534 (inactive) | -0.0087 | 0.297 | -0.0493 | -0.301 | -0.439 |
| COc1ccc([Si](C)(C)[C@@H]2[C@@H](CCO)O[C@]3(C(=O)N(Cc4ccc(N5C(=O)c6ccccc6Oc6ccccc65)cc4)c4ccccc43)[C@H]2C)cc1 | 0.0758 | -0.235 | -0.394 | -0.0953 | -0.163 | -1.1 | -0.285 | 0.0179 | 0.104 | 0.173 (inactive) | -0.355 | -7.17 (inactive) | -0.734 (inactive) | 2.5 (inactive) | 0.286 (inactive) | -0.132 | -0.179 | -1.04 | -0.949 | 0.0769 |
| COc1cc2c(cc1OC)CN(C(=O)[C@@H]1[C@H]3C(=O)O[C@H](c4ccccc4)[C@H](c4ccccc4)N3[C@H](c3ccc(OCCO)cc3)[C@@]13C(=O)Nc1ccc(C#CCCO)cc13)CC2 | 1.23 | 1.23 | 0.237 | 0.956 | 1.36 | 0.999 | -1.37 | 1.08 | 1.27 | -0.418 (inactive) | 0.452 | -4.91 (inactive) | -1.07 (inactive) | -0.465 (inactive) | 0.0283 (inactive) | 1.64 | -0.0812 | 0.431 | 0.755 | 1.25 |
| C=CCOc1ccc([C@@H]2CC=C(C(=O)OCC)[C@H](c3cccc(Br)c3)N2S(=O)(=O)c2ccc(C)cc2)cc1 | -0.296 | 0.0511 | -0.209 | -0.161 | 0.199 | -0.0901 | 3.89 | -0.109 | 0.268 | 0.594 (inactive) | 0.141 | -4.43 (inactive) | 0.681 (inactive) | -0.424 (inactive) | 0.165 (inactive) | 0.414 | -0.0831 | 0.0699 | 0.307 | 0.0537 |
